Source: PubChem
CHT allo act: CHT positive allosteric modulators, primary screen, cell-based, membrane potential dye, choline EC20 | High affinity choline transporter 1 (Homo sapiens), Q9GZV3 | actives 0.49% (n = 310,000) | CHT-expressing cells; active compounds read high; LV-AA mutant CHT in HEK293 cells | B-score at 10 µM;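 active means initial fluorescence not abnormally high and integrated response B-score, plate-corrected, over 3 SD above library mean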
Target sequence (Q9GZV3 whole entry, looked up): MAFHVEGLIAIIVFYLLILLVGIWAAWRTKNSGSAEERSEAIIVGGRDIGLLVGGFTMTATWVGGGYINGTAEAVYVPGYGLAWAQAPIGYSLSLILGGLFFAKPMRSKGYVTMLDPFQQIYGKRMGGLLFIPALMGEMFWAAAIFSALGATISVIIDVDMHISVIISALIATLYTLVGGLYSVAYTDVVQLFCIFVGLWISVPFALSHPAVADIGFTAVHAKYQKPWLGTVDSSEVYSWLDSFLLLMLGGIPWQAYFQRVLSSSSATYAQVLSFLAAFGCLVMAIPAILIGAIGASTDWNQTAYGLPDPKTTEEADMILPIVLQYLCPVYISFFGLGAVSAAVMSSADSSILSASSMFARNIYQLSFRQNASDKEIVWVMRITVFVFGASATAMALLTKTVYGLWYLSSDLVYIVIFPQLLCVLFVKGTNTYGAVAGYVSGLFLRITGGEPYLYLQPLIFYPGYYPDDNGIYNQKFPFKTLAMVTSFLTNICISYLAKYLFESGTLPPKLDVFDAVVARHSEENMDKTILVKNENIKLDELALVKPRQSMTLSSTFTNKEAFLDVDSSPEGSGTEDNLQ
TMEM16A act: TMEM16A chloride channel activators or potentiators, primary screen, cell-based, HTS. Anoctamin-1 (Mus musculus), Q8BHY3. HEK293 TMEM16A/YFP-H148Q/I152L, iodide quench fluorescence; active compounds read low. B-score at 10 µM. actives 0.3% (n = 340,000);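 active means fluorescence-ratio B-score plate-corrected deviation score at least 3 library SD below zero, with starting fluorescence score within 5 deviations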;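 further: channel opened by trigger with iodide after compound preincubation; score built on the fluorescence ratio of max minus min over baseline; more negative score means more quench and so TMEM16A activation or potentiation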
CHT block: inhibitors of human choline transporter CHT; High affinity choline transporter 1 (Homo sapiens), Q9GZV3; AID 488975, 2010; B-score at 10 µM; CHT-expressing cells, membrane potential dye, choline response; active compounds read low; actives 0.86% (n = 310,000);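 active means B-score over 3 SD under the library average, and starting fluorescence ratio not unusually high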;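 further: choline stimulus applied at its EC90 after an EC20 pre-addition; B-score computed on integrated fluorescence ratio after choline addition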
TMEM16A inh: TMEM16A chloride channel inhibitors, primary screen, cell-based, HTS; Anoctamin-1 (Mus musculus), Q8BHY3; HEK293 TMEM16A/YFP iodide influx fluorescence, ionomycin; normalized B-score (activity score, 25-100; higher = stronger inhibition) at 10 µM; actives 1.2% (n = 310,000);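 active means ratio plate-corrected score three or more library SD toward inhibition, starting fluorescence score within five deviations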;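 further: score derived from kinetic fluorescence span divided by baseline fluorescence per well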
CHT inh conf: CHT inhibitors, confirmation, cell-based, membrane potential dye, duplicate; shares compounds with CHT block; CHT-expressing cells, choline membrane potential dye; LV-to-AA substituted CHT, HEK293 cells; CHT activity remaining % of control (active compounds read low), % at 10 µM; actives 70% (n = 2,400);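 active means choline transporter activity left, mean of duplicates at 10 µM, below buffer-only control mean minus 3 SD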;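 further: depolarization triggered by choline at its EC90 following an EC20 pre-addition; 0% = hemicholinium-3 full block and 100% = buffer-only control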
HEK293 CHT ctr: membrane potential effects in parental HEK293, counter-screen for CHT inhibitor project, cell-based, membrane potential dye; shares compounds with CHT block; choline response; active = decrease or increase beyond buffer ±3SD; membrane potential ratio readout (active if shifted either direction beyond buffer ±3SD; no single direction) at 10 µM; actives 4% (n = 2,400);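 further: parental cells lack the transporter so any hit is non-specific; ratio is peak minus trough fluorescence over baseline after EC90 choline challenge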
Numbers without * were called inactive; i = inactive; / = no result given. Shown are actives, neighbours in structure and some others; about 2.4% of the full set was active somewhere.

SMILES | CHT allo act | TMEM16A act | CHT block | TMEM16A inh | CHT inh conf | HEK293 CHT ctr
O=C(O)CC1=C(Nc2ccccc2)C(=O)N(c2ccccc2)C1c1ccc(F)cc1 (stereo not given) | i | i | -6.4* | i | 32%* | i
N=C1CCCN1CC(=O)c1ccc(Br)cc1 | i | i | -19* | i | 1.5%* | i
COc1ccc(-n2nc([N+](=O)[O-])c(=NCCC3=CCCCC3)n2O)cc1 | i | i | i | i | / | /
O=C(NNc1cc(Cl)cc(Cl)c1)c1cccs1 | i | i | -6.1* | i | 43%* | i
Cc1cccc(OCCC(=O)Nc2nnc(C)s2)c1 | i | i | i | i | / | /
CCN1C[C@@H]2[C@@H]3C(=O)N(C)C(=O)[C@@H]3[C@](C)(C1=O)N2C(=O)c1ccc(Br)cc1 | / | i | / | / | / | /
COc1ccc(C/C(O)=C(\C#N)c2nc3ccccc3s2)cc1 | i | i | -5* | 100* | 55%* | i
O=C(NC1CCCC1)c1sc(=S)n2c1[nH]c(=O)c1ccccc12 | i | i | -5* | i | i | i
COc1ccc2[nH]c(=O)c(CN(Cc3cccs3)C(=S)Nc3ccccc3)cc2c1 | i | / | -5.3* | i | i | i
CCCOc1ccc(C(C)=O)cc1CC(C(=O)OCC)C(=O)OCC | i | i | -5* | i | i | i
COC(=O)c1c(-c2ccc(OC)cc2)sc2ccc(N3CCOCC3)cc12 | / | i | / | / | / | /
CNC(=O)c1ccc(-c2nc(-c3ccccc3)cs2)cc1 | i | i | i | i | / | /
CCCC(=O)NC(=S)Nc1ccc(S(=O)(=O)Nc2ccc(OCC)cc2)cc1 | i | i | i | i | / | /
Cc1sc(NC(=O)C2C3CCC(O3)C2C(=O)O)nc1-c1ccc(CC(C)C)cc1 (stereo not given) | i | i | i | i | / | /
NC(=O)CC(NC(=O)c1ccccc1)c1ccc(N2CCCCCC2)c([N+](=O)[O-])c1 (stereo not given) | i | i | -8.6* | i | 13%* | i
CC(C)(C)c1ccc(-c2nnc(N)s2)cc1 | i | i | -6* | i | i | i
COc1ccccc1C(CNC(=O)c1ccc(OCc2c(C)noc2C)cc1)N1CCCC1 (stereo not given) | / | i | / | / | / | /
Cc1ccc(C(=O)c2cc3c(cc2[N+](=O)[O-])OCCO3)cc1 | i | i | i | i | / | /
COc1ccc(C2=NN(c3ccc(C(=O)O)cc3)C(c3ccc(OC)c(OC)c3)C2)cc1 (stereo not given) | i | i | -5.3* | i | 62%* | i
Cc1onc(-c2ccccc2Cl)c1C(=O)Nc1nnc(-c2cccc([N+](=O)[O-])c2)s1 | i | i | -6.9* | 100* | 51%* | i
C#CCOCCOCCOCCNc1nc(N2CCN(C(=O)CCCCCCCCCCNC(=O)[C@H]([C@@H](C)CC)n3cc(CCCCCN)nn3)CC2)nc(N2CCN(C(=O)CCCCCCCCCCNC(=O)[C@@H]([C@H](C)CC)n3cc(CCCCCN)nn3)CC2)n1 | i | / | i | i | / | /
COC(=O)C1CSC(c2ccc(Cl)cc2)N1C(=O)c1ccccc1 (stereo not given) | i | i | i | i | / | /
CCOC(=O)C1=C(COC(=O)c2ccc(OC(C)C)cc2)NC(=O)NC1C (stereo not given) | i | i | -9.7* | i | 2.8%* | i
O=c1[nH]c(C(F)(F)F)nc2ccccc12 | i | i | -5.1* | i | i | i
CCCNC(=O)CN(CCc1ccccc1)S(C)(=O)=O | i | i | i | i | / | /
SMILES | CHT allo act | TMEM16A act | CHT block | TMEM16A inh | CHT inh conf | HEK293 CHT ctr
NC(=O)c1ccc(C(F)(F)F)cn1 | i | i | i | i | / | /
O=C(C[n+]1cc(-c2ccccc2)n2c1CCCCC2)c1ccc(Cl)cc1 | i | i | i | i | / | /
CCN(CC)CCCNC(=O)c1cn(CC)c2ccc(S(=O)(=O)N3CCc4ccccc4C3)cc2c1=O | i | i | -12* | i | 15%* | i
COc1ccc(OCC(=O)Nc2c(C(=O)N3CCC(N4CCCCC4)CC3)oc3ccccc23)cc1 | i | i | i | i | / | /
CCn1cc(SCC(=O)N2CCc3ccccc32)c2ccccc21 | i | i | i | i | / | /
Nc1cccc2c1C(=O)N(CCOc1ccc(F)cc1)C2=O | i | i | i | i | / | /
C=CCNS(=O)(=O)c1ccc(N2C(=O)c3ccccc3C2=O)cc1 | i | i | -6.5* | i | 63%* | i
Cc1ccccc1Cn1c(C)nc2ccccc21 | i | i | i | i | / | /
Cc1ccc(Cn2ncc(C)c2N)o1 | i | i | i | i | / | /
CC(=O)c1c(C)[nH]c(C(=O)Nc2cccc(S(=O)(=O)N(C)c3ccccc3)c2)c1C | i | i | i | i | / | /
COc1ccccc1OCC(=O)NCC(c1cccs1)N1CCOCC1 (stereo not given) | i | i | i | i | / | /
Cc1nnc(C)n1/N=C/c1cc(Br)cc(Br)c1O | i | i | -6.8* | i | 34%* | i
O=S(=O)(c1ccc2oc(=S)[nH]c2c1)N1CCCCC1 | i | i | i | i | / | /
C=CCn1c(SCC(=O)c2ccc(OC)cc2)nnc1-c1ccc2c(c1)OCO2 | i | i | -15* | i | i | i
COc1cc2c(cc1OC)C(C)N(C(=O)c1cc3c(s1)-c1ccccc1OC3)CC2 (stereo not given) | i | i | i | i | / | /
Cc1cc(NC(=O)C2CCCCC2C(=O)O)ccc1NC(=O)c1ccccc1 (stereo not given) | i | i | i | i | / | /
COCCN(C(=O)CCC(=O)Nc1cc(C)on1)C(C(=O)NC(C)(C)C)c1cccc(OC)c1OC (stereo not given) | i | i | -5.8* | i | i | i
CC(Oc1ccccc1)C(=O)N1CCC2(CC1)Oc1ccc(Cl)cc1C(=O)C21CC(c2ccccc2)=NO1 (stereo not given) | i | / | i | i | / | /
